Each structure is given as a SMILES string. Out of some 340,000 compounds screened, about 3,300 (0.97%) were called active.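 How the source made its calls: active means maximum activity change below -70%; inconclusive means maximum activity change from -70% to -50%; inactive means maximum activity change above -50%.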 Many of the other results were omitted from the sample, so actives are more common in it than they were.
On the % scale 0 is the no-effect control and ±100 the full control effect.

The test system of this assay is Potassium voltage-gated channel subfamily H member 2, brain isoform KCNH2 3.1 (human). Briefly: qHTS for Inhibitors of KCHN2 3.1: Mutant qHTS. The conditions noted are these: U2OS KCNH2 3.1, thallium flux FluxOr; active compounds read low. The text has this:
Many antipsychotic drugs that inhibit the neurotransmitter dopamine also bind to hERG1 channel which might help explain their antipsychotic activity but also produces cardiac side effects. The discovery of the novel KCNH2 3.1 isoform offers a potential new target for the development of antipsychotic drugs without cardiac side effects. This proposal will use a high throughput thallium flux assay developed for KCNH2 to screen compounds that modulate the activity of KCNH2 3.1. The wild type KCNH2 channel will also be screened in parallel to help define the selective modulators of this KCNH2 3.1 potassium channel. The resulting compounds will be validated in electrophysiology experiments. The availability of animal models will allow future testing in vivo for effects on memory and other aspects of animal physiology linked with psychosis. NIH Chemical Genomics Center [NCGC] NIH Molecular Libraries Probe Centers Network [MLPCN] MLPCN Grant: MH096539 Assay Submitter (PI): James Barrow, Johns Hopkins University, Lieber Institute for Brain Development
U2OS cells were resuspended in cell media containing 10% fetal calf serum (FCS) at a concentration of 2 million cells / mL. The solution was treated with the mutant (3.1) virus at 1.77 x 10^8 / mL and allowed to incubate at room temperature in the dark. After 4 hours of incubation, DMEM + 10% fetal bovine serum (FBS) was added to the cell solution. Three microliter was then dispensed into a 1536 tissue culture treated black assay plates which were incubated overnight at 37 C. Two microliter of loading buffer (HBSS + HEPES + Red40 dye quencher + FluxOr dye) was added and the assay plates were incubated for 45 min at room temperature in the dark. […] A stimulation buffer was added to the plate and the second kinetic read (2 min) was obtained. The rate constant was calculated from the kinetic reads and normalized to the positive and negative DMSO controls.
As to `Cc1csc(=O)n1CCC(=O)OCC(=O)Nc1ccc(N2CCOCC2)cc1`, the activity change is 26.4% (inactive).
For `CCOC(=O)CSc1nnc(CNC(=O)c2ccco2)n1-c1ccc(F)cc1`, the activity change is -10.2% (inactive).
On to `N=c1n(Cc2ccc(Cl)cc2)c2ccccc2n1CC(O)c1ccco1` (stereo not drawn), for which the activity change was -89.6% (active).
Consider `CN(C)C(CNC(=O)c1cc(Br)c(Br)s1)c1ccco1` (stereo not drawn), for which the activity change is -1.59% (inactive).
Then `COc1cccc(NC(=S)N(CCc2c(C)[nH]c3ccccc23)Cc2ccco2)c1`, with -11% (inactive).
For `O=C(CNC(=O)N1CC(=O)Nc2ccccc21)Nc1ccc(Br)cc1F`, the activity change is 2.32% (inactive).
Consider `CCOC(=O)c1c(C)[nH]c(C)c1C(=O)COC(=O)/C=C/c1cccc([N+](=O)[O-])c1`, for which the activity change was -1.51% (inactive).
Then `O=[N+]([O-])c1ccc(C(S(=O)(=O)Cc2ccccc2)S(=O)(=O)Cc2ccccc2)cc1`, with -21.9% (inactive); and `CC(C)N1C(=O)N(c2ccccc2)C(C)(O)CC1(C)C` (stereo not drawn), with -71.4% (active).
In the case of `C=C(C)COc1ccc(-c2nc(N)ncc2-c2ccccc2OC)c(O)c1`, the activity change is -6.62% (inactive).
Consider `N#Cc1ccc(C2=CC(=O)C[C@H](c3ccc(Cl)cc3)C2)cc1`, for which the activity change was -83.2% (active).
Then `CCCCCCN1C[C@@H](O)[C@H](n2cc(COC(=O)c3ccccc3)nn2)C[C@@H]1c1ccc(Cl)cc1`, with -8% (inactive); and `COc1cccc(-c2noc(C3CCCN(C(=O)c4ccc(F)cc4)C3)n2)c1` (stereo not drawn), with 16.8% (inactive); and `COc1ncnc2c1ncn2CCCNCCN1CCOCC1`, with 7.59% (inactive).
With `O=C(NCCN1CCOCC1)c1cccc(S(=O)(=O)Nc2ccc(F)cc2)c1`, the activity change was -9.37% (inactive).
`CCOc1ccc(S(=O)(=O)N2CCC(c3ccccc3)CC2)cc1C(=O)O`: the activity change is -0.0458% (inactive).
As for `COc1ccc(-c2csc(Nc3cccc(C)n3)n2)cc1OC`, the activity change is -0.0615% (inactive).
As to `CC(C)N(Cc1ccccc1)C(=S)Nc1ccc(OC(F)F)cc1`, the activity change was -14.2% (inactive).
On to `O=C1c2ccccc2C(=O)c2c1cccc2N1CCN(Cc2ccccc2)CC1`, for which the activity change was -89.4% (active).
Then `Cc1ccc(NC(=O)Cn2sc3ccccc3c2=O)cc1`, with 8.97% (inactive).
As to `Cc1cccc(S(=O)(=O)N(C)C[C@@H]2OCc3cnnn3CCCC(=O)N([C@H](C)CO)C[C@@H]2C)c1`, the activity change is 15.7% (inactive).
For the molecule `O=C(COc1ccc2ccc(=O)oc2c1)NCC(O)c1ccccc1` (stereo not drawn), the activity change was -87.9% (active).
With `Cc1ccc(CCNC(=O)CN2C(=O)CSc3ccc(S(=O)(=O)N4CCOCC4)cc32)cc1` the figure was 4.19% (inactive).

(Values after PubChem BioAssay AID720553 (National Center for Advancing Translational Sciences (NCATS), 2013).)
